An excerpt weighted towards active compounds, which were near 3.8% of everything screened.
PAFAH2 inh – PAFAH2 (human) inhibition. recombinant PAFAH2, FP-rhodamine activity probe, fluorescence polarization. Q99487. inhibition, % at 3.39 µM. AID 492956. 0.99% of 340,000 active;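 active = inhibition above the mean over all tested compounds plus 3 SD, cut at about 30% in these data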;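 also: inhibitors block probe labeling of enzyme so polarization drops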
PAFAH1B2 inh – blocks human PAF acetylhydrolase 1b catalytic subunit 2 | inhibition, % at 3.39 µM | recombinant PAFAH1B2, FP-rhodamine activity probe, fluorescence polarization | P68402 | 1.2% of 340,000 active;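 active = inhibition above the mean of all tested compounds plus 3 SD, cut at about 24% in these data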
Target sequence (P68402 whole entry, looked up): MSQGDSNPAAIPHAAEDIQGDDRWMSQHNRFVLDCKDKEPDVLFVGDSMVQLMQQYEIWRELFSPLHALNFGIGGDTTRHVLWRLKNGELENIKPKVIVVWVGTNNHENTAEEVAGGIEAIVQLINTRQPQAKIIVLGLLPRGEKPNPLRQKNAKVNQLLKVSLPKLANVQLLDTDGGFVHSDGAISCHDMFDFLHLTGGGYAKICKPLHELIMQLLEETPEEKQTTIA
pPAFAH inh – pPAFAH (human) enzyme inhibition; Q13093; inhibition, % at 3.39 µM; 1.5% of 330,000 active; recombinant pPAFAH, FP-rhodamine probe fluorescence polarization;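 active = inhibition above the mean inhibition across the screen plus 3 SD, cut at about 25% in these data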;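 also: inhibitors block binding of the rhodamine activity-based probe so polarization drops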
Target sequence (Q13093 whole entry, looked up): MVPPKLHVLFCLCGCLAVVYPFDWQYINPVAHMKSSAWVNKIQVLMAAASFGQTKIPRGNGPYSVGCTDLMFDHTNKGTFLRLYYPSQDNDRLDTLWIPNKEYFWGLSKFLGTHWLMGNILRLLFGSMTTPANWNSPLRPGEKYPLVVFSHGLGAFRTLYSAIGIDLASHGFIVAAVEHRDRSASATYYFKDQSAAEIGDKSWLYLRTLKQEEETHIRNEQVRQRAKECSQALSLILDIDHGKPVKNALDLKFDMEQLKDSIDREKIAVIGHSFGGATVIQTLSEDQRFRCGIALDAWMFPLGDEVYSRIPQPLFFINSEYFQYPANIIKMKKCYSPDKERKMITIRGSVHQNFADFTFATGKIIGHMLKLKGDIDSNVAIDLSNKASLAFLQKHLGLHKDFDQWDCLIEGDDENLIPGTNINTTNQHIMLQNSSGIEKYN
PAFAH1B3 inh – PAFAH1B3 (human) inhibition | recombinant PAFAH1B3, FP-rhodamine probe, fluorescence polarization | 0.28% of 340,000 active | Q15102 | inhibition, % at 3.39 µM;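 active = inhibition above the screen-wide average of all tested compounds plus 3 SD, cut at about 25% in these data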
PfM18AAP inh – PfM18AAP enzyme inhibition; recombinant PfM18AAP, H-Glu-NHMec fluorogenic cleavage; AID 1822; 1.2% of 290,000 active; inhibition, % at 7.35 µM;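 active = inhibition above the campaign mean inhibition over all tested compounds plus 3 SD, cut at about 28% in these data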
Pemphigus Ab inh – inhibitors of pemphigus antibody binding to human desmoglein-3 | P32926 | DSG3-coupled beads, scFv-anti-DSG3-GFP binding, flow cytometry; stronger effect = lower value | binding (percent of control), % at 10 µM | 0.48% of 310,000 active;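 active = binding more than 3 SD below its plate's average and above zero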;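 also: hits lower antibody fragment binding to DSG3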
Hits are given with their value; n = inactive; x = no result given.

SMILES | PAFAH2 inh | PAFAH1B2 inh | pPAFAH inh | PAFAH1B3 inh | PfM18AAP inh | Pemphigus Ab inh
Cc1cccc(NS(=O)(=O)c2ccc3c(c2)CCC(=O)N3)c1 | n | n | 28 | n | n | n
CNS(=O)(=O)c1cccc(C(=O)OCC(=O)Nc2ccccc2F)c1 | n | n | n | n | n | n
CCN=c1scc(C)n1/N=C/c1cc(Br)c(O)c(OC)c1 | n | n | n | n | 35 | x
COc1cc(/C=C2\SC(=O)NC2=O)ccc1OCC(=O)N1CCOCC1 | n | n | n | n | x | n
CC1=C(C(=O)N2CCOCC2)CC(CC(=O)NCCN2CCOCC2)C(=O)N1Cc1ccccc1 (centres undefined) | x | x | x | x | x | n
CCCCCCN(C(=O)CCCCCN1C(=O)NC(c2ccc(-c3ccccc3)cc2)C(C(=O)OCc2ccccc2)=C1C)C(C)C(=O)NCCCC (centres undefined) | x | x | 28.5 | x | n | x
Cn1nc(CC(=O)Nc2ccc(N3CCN(C(=O)OC(C)(C)C)CC3)cc2)c2ccccc2c1=O | n | n | n | n | n | 86
CSCCC(NC(=O)c1ccccc1Cl)C(=O)NCCc1ccccn1 (centres undefined) | n | n | n | n | x | n
O=C(CN1CCN(c2ccc(F)cc2)CC1)Nc1ccc2c(c1)OCCO2 | n | n | n | n | n | n
CCc1c(C)nc(SCC(=O)NNC(=O)Cc2ccc(OC)cc2)[nH]c1=O | n | n | n | n | 29 | n
CCNC(=O)c1cc(Br)ccc1Cl | n | n | n | n | n | n
COc1ccc([N+](=O)[O-])cc1NC(=O)CSc1nc(C)cc(C)n1 | n | n | n | n | 30 | n
Cc1c(C(=O)Nc2ccc(OCc3ccccc3)cc2)cccc1[N+](=O)[O-] | n | n | n | n | n | 39
O=C(CN1CCN(S(=O)(=O)c2ccc(Br)s2)CC1)NCC1CCCCC1 | x | x | x | x | x | n
CCN(CC)c1ccc(/C=N/NC(=O)c2ccoc2C)c(O)c1 | n | n | n | n | n | 48
CC(C)(C)c1ccc(OCC(=O)NCCN2CCOCC2)cc1 | n | n | n | n | n | n
Cc1c(C(=O)N2CCCCC2)c(S(=O)(=O)N2CCN(c3ccc(F)cc3)CC2)c(C)n1C | n | n | n | n | n | n
CC1CCN(S(=O)(=O)c2ccc3[nH]c(=O)c(=O)[nH]c3c2)CC1 | n | 60.3 | n | n | n | n
O=C1CN(C(=O)CN2CCN(S(=O)(=O)c3ccccc3F)CC2)c2ccccc2N1 | x | x | x | x | x | n
O=C1CCCC2=C1C(c1cccs1)Nc1ccc3ncccc3c12 (centres undefined) | n | n | n | n | n | n
O=S1(=O)CCN(Cc2cccnc2)CC1 | x | x | x | x | x | n
O=C(COC(=O)CCC1CCCC1)Nc1ccc(Cl)cc1F | n | n | 27 | n | n | n
O=C(O)c1ccc(-n2cccc2/C=C2/NC(=O)N(c3ccccc3)C2=O)cc1 | n | n | 29 | n | n | n
CCn1c(SCC(=O)Nc2oc(-c3ccccc3)c(-c3ccccc3)c2C#N)nnc1-c1ccncc1 | n | n | n | n | n | n
CCOC(=O)c1c(NC(=O)C2C3CCC(O3)C2C(=O)O)sc2c1CCCC2 (centres undefined) | n | n | n | n | n | n
SMILES | PAFAH2 inh | PAFAH1B2 inh | pPAFAH inh | PAFAH1B3 inh | PfM18AAP inh | Pemphigus Ab inh
O=C(CN1CCN(c2ccc(O)cc2)CC1)Nc1cc([N+](=O)[O-])ccc1Cl | n | n | n | n | 33 | n
O=C(c1ccccc1F)N1CCCC(N2CCN(Cc3ccc4c(c3)OCO4)CC2)C1 (centres undefined) | x | x | x | x | x | n
CC1CCN(C(=O)C(=O)c2cn(CC(=O)N3CCCC3)c3ccccc23)CC1 | n | n | n | n | n | n
Cc1oc(-c2ccc(Cl)cc2)nc1CS(=O)CC(=O)NCc1ccccc1 (centres undefined) | n | n | n | n | n | 67
NC(=O)C(NN=C(c1ccccc1)c1ccccc1)c1ccccc1 (centres undefined) | x | x | x | x | x | n
CN(C)S(=O)(=O)c1cccc(NC(=S)N/N=C/C(c2ccccc2)c2ccccc2)c1 | n | n | n | n | 31.9 | n
Cc1ccc(S(=O)(=O)N2[C@@H](c3ccc(Cl)cc3)C(C(=O)O)=CC[C@H]2c2ccc(Cl)c(Cl)c2)cc1 | n | 90 | n | n | x | n
COc1ccc(CC(=O)NNC(=O)COc2ccc(C)cc2)cc1S(=O)(=O)N1CCOCC1 | n | n | n | n | x | n
C[C@H](NC(=O)c1nc[nH]c1C(=O)NCC(=O)OCc1ccccc1)c1ccccc1 | n | 34 | n | n | n | n
Brc1ccc(CSc2nnc(-c3ccco3)o2)cc1 | n | 27 | n | n | n | n
O=S(=O)(NC12CC3CC(CC(C3)C1)C2)c1ccc(F)cc1 | n | 28 | n | n | n | n
Cn1c(=O)oc2cc(S(=O)(=O)Nc3ccc(F)cc3)ccc21 | n | n | 26 | n | n | n
Oc1cc2c(cc1O)C1c3ccc(O)c(O)c3OCC1(O)C2 (centres undefined) | n | n | n | n | 80 | n
C[C@H]1C[C@H]2[C@@H]3CCC4=CC(=O)C=C[C@]4(C)[C@@]3(Cl)[C@@H](O)C[C@]2(C)[C@@]1(O)C(=O)CO | n | n | n | n | n | -13
N#CC1=C(N)C2=CCCC[C@H]2[C@H](c2ccccc2)C1(C#N)C#N | n | n | n | n | n | n
NNc1cc([N+](=O)[O-])cc2c1C(=O)N(Cc1ccccc1)S2=O (centres undefined) | n | n | n | n | 42 | n
N#Cc1ccccc1NC(=O)C1CCCO1 (centres undefined) | x | x | x | x | x | n
Cc1ccc(C)c(NC(=S)NCCSc2ccc(Cl)cc2)c1 | n | 37 | n | n | n | n
N#Cc1ccccc1NC(=O)CSc1cn[nH]n1 | n | n | n | n | n | x
O=C1CC(c2ccccc2Oc2cccc(Cl)c2)C(n2cncn2)C(=O)C1C1NCCc2ccccc21 (centres undefined) | n | n | n | n | n | n
C=CCN(CC=C)C(=O)COn1nnc2ccc(S(=O)(=O)N3CCOCC3)cc21 | n | n | n | n | x | n
COc1ccc2cc(C3(C)NC(=O)N(CC(=O)N4CCCCC4)C3=O)ccc2c1 (centres undefined) | n | n | n | n | x | n
Cc1cnc(NC(=O)CSc2nnc(Cc3ccccc3)o2)s1 | n | n | n | n | n | x
COC(=O)/C=C/CC(C)OS(N)(=O)=O (centres undefined) | n | n | n | n | n | n
O=C(Oc1nsnc1N1CCOCC1)N1CCCC1 | n | n | n | n | n | n
SMILES | PAFAH2 inh | PAFAH1B2 inh | pPAFAH inh | PAFAH1B3 inh | PfM18AAP inh | Pemphigus Ab inh
C#CCOCCOCCOCCNc1nc(N2CCN(C(=O)Cn3cc(CCO)nn3)CC2)nc(N2CCN(C(=O)Cn3cc(CCCCN)nn3)CC2)n1 | n | n | x | n | x | n
O=S(=O)(Nc1cccnc1)c1ccc(Cl)c(C(F)(F)F)c1 | n | 26 | n | n | n | x
c1ccc(OCc2nn3c(Cn4nnc5ccccc54)nnc3s2)cc1 | n | 24 | n | n | n | n
CCc1cccc(NS(=O)(=O)c2ccc3c(c2)CCC(=O)N3)c1 | n | n | n | n | n | n
CCN(CC(=O)Nc1ccc(NC(C)=O)cc1)Cc1c(O)ccc2cc(Br)ccc12 | n | 67.8 | n | n | n | n
Cc1ccc(/C=C/c2nnc(-c3cccs3)o2)cc1 | n | n | n | n | n | 70.5
COC(=O)[C@@]1(C)[C@H]2C(=O)N(C)C(=O)[C@H]2[C@H]2CN=C(SCc3ccc(Cl)cc3)N21 | n | 29 | n | n | x | n

Bioassay records: PubChem BioAssay, several laboratories
